In the library only some 2.9% were active in any assay of this set; here they are far more common.
D3 ag = qHTS of D3 Dopamine Receptor Agonist: qHTS | D(3) dopamine receptor (Homo sapiens), P35462 | D3R DiscoveRx beta-arrestin cells, luminescence, 90 min | max activation, % | 410,000 compounds, 0.58% hits | AID 652048, 2013; in the data active = max activation above about 30%; note: 0% is about no effect
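Agonist mode: compounds and dopamine controls were applied to plated cells for 90 min at 37 degrees C after an overnight attachment at 1500 cells/well. Luminescent read-out followed 30 - 60 minutes at room temperature with DiscoveRx detection reagent.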
D3 antag = qHTS of D3 Dopamine Receptor Antagonist: qHTS | D(3) dopamine receptor (Homo sapiens), P35462 | D3R cells, DiscoveRx beta-arrestin luminescence, antagonist mode; active compounds read low | max response, negative = inhibition, % | 360,000 compounds, 2.5% hits; in the data active = max response below about -50%; inconclusive = no clear call, values can overlap the other calls; note: % is set by controls: 0 for no effect and ±100 for the full control effect
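Cells expressing the human receptor were seeded at 1500 cells/well, incubated overnight at 37 degrees C in 5% CO2, then exposed to library compounds with dopamine controls for 90 minutes at 37 degrees C before luminescent detection.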
B2AR arrestin = qHTS assay of beta-arrestin-biased ligands of beta2-adrenergic receptor; AID 492947, 2010; Potency, µM (series often up to 46.1 µM), for the others: at the highest dose activation, hits mostly activators; 330,000 compounds, 0.02% hits; beta-arrestin recruitment to beta2AR, cell-based reporter; Beta-2 adrenergic receptor (Homo sapiens), P07550; active = well fitted activation curve with a large enough effect; inconclusive = small, poorly fitted or top-dose-only effect;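 note: potency is the fitted concentration of half-maximal effect; 0% = DMSO controls and full agonism = EC100 isoproterenol or metaproterenol; nearly all actives have a fitted effect of over 65% in size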
TSHR antagonist = Antagonists of the Thyroid Stimulating Hormone Receptor: HTS campaign | activity change, negative = inhibition, % at 11.5 µM | Thyrotropin receptor (Homo sapiens), P16473 | AID 504810, 2011 | 330,000 compounds, 0.2% hits | TSHR-expressing cells, TSH-stimulated cAMP HTRF, 2 h; active compounds read low;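 active = activity change below a set negative limit, meaning inhibition stronger than a set level, cut at about -70% in these data; inconclusive = activity change between two set negative limits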; note: % is set by controls: 0 for no effect and ±100 for the full control effect
Target sequence (P16473 whole entry, looked up): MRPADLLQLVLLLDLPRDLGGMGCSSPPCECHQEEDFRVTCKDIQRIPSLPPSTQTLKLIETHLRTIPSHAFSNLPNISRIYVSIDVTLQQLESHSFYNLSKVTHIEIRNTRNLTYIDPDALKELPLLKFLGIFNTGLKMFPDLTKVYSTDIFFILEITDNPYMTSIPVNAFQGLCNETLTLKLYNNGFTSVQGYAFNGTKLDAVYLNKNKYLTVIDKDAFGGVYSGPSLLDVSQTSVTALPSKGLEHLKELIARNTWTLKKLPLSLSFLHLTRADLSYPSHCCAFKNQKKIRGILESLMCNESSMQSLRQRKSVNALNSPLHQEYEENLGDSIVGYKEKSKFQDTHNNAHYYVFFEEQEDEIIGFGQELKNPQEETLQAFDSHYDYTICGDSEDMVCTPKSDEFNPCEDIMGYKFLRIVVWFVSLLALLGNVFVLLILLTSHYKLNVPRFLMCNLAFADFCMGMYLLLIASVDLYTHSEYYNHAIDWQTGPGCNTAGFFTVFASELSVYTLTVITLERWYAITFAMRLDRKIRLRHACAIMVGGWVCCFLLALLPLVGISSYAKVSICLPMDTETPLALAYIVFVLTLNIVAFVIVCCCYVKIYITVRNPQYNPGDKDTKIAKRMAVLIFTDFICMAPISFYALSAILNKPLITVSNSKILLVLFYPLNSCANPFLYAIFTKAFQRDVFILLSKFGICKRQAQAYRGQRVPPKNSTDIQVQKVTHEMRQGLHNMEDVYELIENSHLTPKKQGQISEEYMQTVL
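TSHR-expressing cells, 200/well, pre-treated with compound, then stimulated with EC80 TSH (4nM final) for 2 hours at 37 deg C. cAMP measured by competitive HTRF: anti-cAMP cryptate antibody in lysis buffer plus cAMP-d2, read after 30 minutes at room temperature.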
An asterisk follows results filed as active.

For CN(C)S(=O)(=O)c1cc(NC(=O)CN2CCN(c3ccccc3)CC2)ccc1Cl the results were D3 ag 64*, D3 antag 9, B2AR arrestin 0% and TSHR antagonist 5.
Screening COc1cccc(NC(=O)c2ccc(-c3nc(COc4ccc(C)cc4)c(C)o3)cc2)c1 returned D3 ag 1.
Cc1ccc(OCCSc2nc3ccccc3n2CCC(=O)O)cc1C was read as D3 ag -1.
Screening CCOC(=O)Cc1csc(NC(=O)CSc2nnc(C3CC3)n2C)n1 returned D3 ag 1, D3 antag -50*, B2AR arrestin 0% and TSHR antagonist 5.
`Cc1ccc(-n2cccn2)c(CN2CCCC(C(=O)c3sccc3C)C2)c1` (stereo not given) gave D3 ag -14, D3 antag -76*, B2AR arrestin 0% and TSHR antagonist -5.
For Cc1ccccc1Oc1cc(-n2ncc(Cl)c(Cl)c2=O)ncn1 the results were D3 ag -54, D3 antag -97*, B2AR arrestin 8% and TSHR antagonist -90*.
`Cc1cccc(N(C)C(=O)CCNS(=O)(=O)c2ccc3c(c2)CCN3C(=O)C2CC2)c1` gave D3 ag -6.
For COCCNC(=O)CCCn1c(SCc2ccccc2Cl)nc2c(sc3ccccc32)c1=O the results were D3 ag -22.
Screening CCC(CC)C1C(C#N)=C(N)SC(N)=C1C#N returned D3 ag 0, D3 antag -60*, B2AR arrestin 0% and TSHR antagonist 5.
`CCS(=O)(=O)c1ccccc1C(=O)N(Cc1cccnc1)c1nc2cc(C)c(C)cc2s1` gave D3 ag 16.
COc1ccc(-c2csc(NC(=O)C3CCN(c4ncnc5sc(C)c(C)c45)CC3)n2)cc1OC was read as D3 ag 47*, D3 antag 56, B2AR arrestin 0% and TSHR antagonist -77*.
O=S(=O)(N/N=C/c1cccc(OC2CSC2)c1)c1ccccc1 was read as D3 ag -10, D3 antag -66*, B2AR arrestin -1% and TSHR antagonist -1.
Screening O=C(NCc1cccnc1)/C(=C\c1ccc(-c2cccc(Cl)c2)o1)S(=O)(=O)c1ccccc1 returned D3 ag -32, D3 antag -50*, B2AR arrestin -1% and TSHR antagonist -20.
For CCNC(=S)N/N=C(\C)c1ccc(Cl)s1 the results were D3 ag -3, D3 antag 19, B2AR arrestin -1% and TSHR antagonist 1.
CCN1CCCC1CNC(=O)c1cc2c(OC)c(OC)c(OC)cc2[nH]1 (stereo not given) was read as D3 ag -44, D3 antag -61*, B2AR arrestin 0% and TSHR antagonist 5.
For CC[C@@H](C)[C@@H]1CN([C@@H](C)CN2CCC[C@H]2CN2C(N)=NC[C@H]2CC(C)C)C(=N)N1CCc1ccc(Cl)c(Cl)c1 the results were D3 ag -18, D3 antag -28, B2AR arrestin 0% and TSHR antagonist -3.
`Cc1cccc(C(=O)O[C@@H]2[C@H](Cc3ccccc3)NS(=O)(=O)[C@H]3C[C@@H]4C=C[C@]23O4)c1` gave D3 ag 52*, D3 antag -6, B2AR arrestin 0% and TSHR antagonist -9.
O=C(Nc1nnc(S(=O)(=O)N2CCc3ccccc32)s1)c1cccc(Cl)c1 was read as D3 ag -11.
Screening COCCNC(=O)/C(C#N)=C/c1cc(C(C)C)c(OC)cc1C returned D3 ag -40, D3 antag -77*, B2AR arrestin 0% and TSHR antagonist -15.
CC(=O)NC(NC(=S)Nc1ccccc1Br)C(Cl)(Cl)Cl (stereo not given) was read as D3 ag -1, D3 antag 0, B2AR arrestin 0% and TSHR antagonist 7.
For COc1cc(-c2nc(C(=O)NCC3CCCO3)cc3c2[nH]c2ccccc23)cc(OC)c1OC (stereo not given) the results were D3 ag 33*, D3 antag 88, B2AR arrestin 1% and TSHR antagonist -12.
COc1ccccc1N1CCN(CCN2C(=O)C3CCCN3C2=O)CC1 (stereo not given) was read as D3 ag -34, D3 antag -59*, B2AR arrestin 0% and TSHR antagonist 13.
Nc1c(S(=O)(=O)c2cccs2)c2nc3ccccc3nc2n1CCc1ccccc1 was read as B2AR arrestin -1% and TSHR antagonist -2.
CCC(CO)Oc1cc(NCc2ccc(F)cc2)c2ncn(C(C)C)c2c1 (stereo not given) was read as D3 ag 8, D3 antag 0, B2AR arrestin 1% and TSHR antagonist 0.
For COCCn1nnnc1C(c1ccccc1OC)N1CCN(C(=O)c2ccco2)CC1 (stereo not given) the results were D3 ag 1, D3 antag -4, B2AR arrestin 0% and TSHR antagonist -4.
Cc1c(Cl)cccc1NC(=O)CN1CCC(C(O)(c2ccccc2)c2ccccc2)CC1 was read as D3 ag -64, D3 antag -62*, B2AR arrestin 0% and TSHR antagonist 8.
For NC(c1ccc(F)c(F)c1)c1nc(-c2cc(F)cc(F)c2)cs1 (stereo not given) the results were D3 ag 9 and D3 antag -72*.
COc1ccc(-c2nn(-c3ccccc3)cc2/C=N/NC(=O)c2ccc(Br)o2)cc1 was read as D3 ag 18, D3 antag 66, B2AR arrestin 0% and TSHR antagonist -95*.
For COc1ccc(-c2cc(C(F)(F)F)n3nc(C(=O)Nc4cc(C(F)(F)F)ccc4Cl)cc3n2)cc1OC the results were D3 ag 6.
`Nc1ccc2c(c1)C(=O)C(=O)c1ccccc1-2` gave D3 ag -15, D3 antag -9, B2AR arrestin -1% and TSHR antagonist -79*.
Screening CC(C)OCCCNC(=O)CCCn1c(SCC(=O)c2ccc(Br)cc2)nc2c(sc3ccccc32)c1=O returned D3 ag -4.
`C=Cc1ccc(CN2C(=O)N(c3cccc(Cl)c3)S(=O)(=O)c3ccccc32)cc1` gave D3 ag 10.
Screening Cc1cc(C)c(C2C(C#N)=C(N)Oc3n[nH]c(C)c32)cc1CN1CCCC1 (stereo not given) returned D3 ag -31, D3 antag -112*, B2AR arrestin 0% and TSHR antagonist -1.
Screening CC(C)(C)NC(=O)[C@H]1CC[C@H]2[C@@H]3CC=C4C=C(C(=O)O)CC[C@]4(C)[C@H]3CC[C@]12C returned D3 ag -3.
For O=C1CC(=C2c3ccccc3-c3ccccc32)C(=O)N1CCN1CCN(c2ccccc2)CC1 the results were D3 ag 0 and D3 antag -8.
Cc1cccc(N2C(=O)CS(=O)(=O)C23C(=O)N(C)c2ccccc23)c1 (stereo not given) was read as D3 ag 7.
`O=C(CO)[C@@H](O)[C@H](O)[C@@H](O)C(=O)O` gave D3 ag 7.
`COc1ccc(S(=O)(=O)N(CC(=O)NCc2ccc(C)cc2)c2ccc(Cl)cc2)cc1` gave D3 ag 7.
Screening Cc1ccc(C)c(NC(=S)NNC(=O)c2csc3c2CCCC3)c1 returned D3 ag -29, D3 antag -19, B2AR arrestin 0% and TSHR antagonist 3.
O=C(NCc1ccco1)C1CCN(C(=O)N2CCOc3ccc(Cl)cc32)CC1 was read as D3 ag -2.

Screening data: PubChem BioAssay, National Center for Advancing Translational Sciences (NCATS)
